A short description of the assay: chemical genetic growth profiling, strain panel (AID 1159580).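 Further: tested at 20 µM; growth read once vehicle control cultures reached saturation at 30 °C; 1 = growth at the plate median or of vehicle wells; lower values mean less growth of the strain.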 As to conditions: S. cerevisiae deletion strains, growth OD.

Among all 5,500 compounds or so, about 2,000 (36%) were called active. Not shown: some 18% with an inconclusive outcome. The list shows a part of the results. Values without a mark were called inactive. No stated cut-off is given here; in the data, active means normalized growth mostly below about 0.91 (no sharp cut-off); inconclusive means no clear call, values can overlap the other calls; inactive means mostly above about 0.92.

One compound from PubChem BioAssay AID1159580 (chemical genetic matrix, 2015) can be followed below.

Turning to `COC1=C(OC)C(=O)c2ccccc2C1=O`, the normalized growth is 0.962 (locus YAL040C, strain CLN3, hits give low values); 0.734 (active) (locus YDR363W, strain ESC2, hits give low values); 0.985 (locus YER002W, strain NOP16, hits give low values); 0.995 (locus YGR078C, strain PAC10, hits give low values); 0.998 (locus YJR075W, strain HOC1, hits give low values); 1.02 (locus YMR263W, strain SAP30, hits give low values). Also, the normalized growth reads like this: (locus YMR307W, strain GAS1, hits give low values) 0.886 (active); (locus YNL153C, strain GIM3, hits give low values) 0.703 (active); (locus YNL175C, strain NOP13, hits give low values) 0.978; (locus YNL197C, strain WHI3, hits give low values) 0.941; (locus YNL224C, strain SQS1, hits give low values) 0.977; (locus YOR083W, strain WHI5 (second series), hits give low values) 0.883.
